PubChem BioAssay AID624255 (Broad Institute, 2012)
Among all 77,000 compounds or so, about 4,600 (6%) were called active. Inconclusive results (about 1%) are left out. What follows is part of a selection rich in actives, with near analogues and random picks from the rest. Unmarked numbers belong to inactive results.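 Rule for the calls: active = mean inhibition above about 93%, with at least 55% of replicates each passing it (limit read from the data, passing the limit was not always enough); inconclusive = only one of those two conditions holds; inactive = neither condition holds.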

Assay: T. cruzi intracellular proliferation inhibitors, primary screen, cell-based, beta-gal Tulahuen parasites, NIH3T3 host, luminescence (AID 624255)
Settings: T. cruzi beta-gal in NIH3T3, GalScreen luminescence, 90 h; at 8.34 µM; active compounds read high

Structure (SMILES)	inhibition
CN1C(=O)c2cc(NC(=O)c3ccno3)ccc2OC[C@H]2O[C@@H](CC(=O)NCC(F)(F)F)CC[C@@H]21	-16.1%
CC(C)C#Cc1ccc2c(c1)O[C@@H](CN(C)C(=O)NC(C)C)[C@H](C)CN([C@H](C)CO)S2(=O)=O	55.8%
CN1C(=O)c2cc(NC(=O)c3ccccc3)ccc2OC[C@@H]2O[C@@H](CC(=O)NC3CCCC3)CC[C@H]21	18.9%
CC(=O)N1CC[C@@H]2[C@@H](CO)N(C)c3ccc(-c4ccc(C#N)cc4)cc3[C@@H]21	52.3%
C/C=C/c1ccc2c(c1)O[C@@H](CN(C)C(=O)c1ccccn1)[C@H](C)CN([C@@H](C)CO)S2(=O)=O	11.4%
O=C(c1cccc(F)c1)N1CCCCN2[C@@H](CO)[C@H](c3ccc(-c4cncnc4)cc3)[C@@H]2C1	83.5%
C[C@@H]1CN([C@@H](C)CO)S(=O)(=O)c2ccc(C#CCN(C)C)cc2O[C@@H]1CN(C)CC1CC1	-40.3%
Cc1ccc(S(=O)(=O)N[C@H]2CC[C@@H](CC(=O)NCc3ccc(Cl)c(Cl)c3)O[C@H]2CO)cc1	64.8%
CCCN(C)C[C@H]1OCCCC[C@@H](C)Oc2ccc(NC(=O)CCC(F)(F)F)cc2C(=O)N([C@H](C)CO)C[C@H]1C	67.3%
OC[C@H]1[C@H](c2ccc(-c3ccccc3F)cc2)[C@H]2CN(Cc3cncnc3)CCCCN21	69.5%
C[C@@H]1CN([C@H](C)CO)C(=O)c2cccc(NC(=O)c3cnccn3)c2O[C@@H]1CN(C)Cc1ccc(C(=O)Nc2ccccc2N)cc1	109% (active)
C[C@@H]1CCCCO[C@H](CN(C)S(=O)(=O)c2cccs2)[C@H](C)CN([C@H](C)CO)C(=O)c2cc(NC(=O)c3ccccc3)ccc2O1	88.6%
COc1ccc(NC(=O)N(C)C[C@H]2Oc3c(NC(=O)NC(C)C)cccc3C(=O)N([C@@H](C)CO)C[C@H]2C)cc1	39.4%
CC(C)CC#Cc1ccc2c(c1)O[C@H](CN(C)C(=O)C1CC1)[C@@H](C)CN([C@@H](C)CO)S2(=O)=O	115% (active)
COc1ccc(S(=O)(=O)N(C)C[C@@H]2OCc3ccccc3-c3ccccc3C(=O)N([C@@H](C)CO)C[C@@H]2C)cc1	28.9%
CCNC(=O)Nc1ccc2c(c1)C(=O)N(C)[C@@H]1CC[C@@H](CC(=O)NCCOC)O[C@@H]1CO2	4.1%
C[C@H](CO)N1C[C@H](C)[C@@H](CN(C)C(=O)C2CC2)Oc2ncc(-c3cccc(C#N)c3)cc2C1=O	68.3%
COc1cccc(S(=O)(=O)N2C[C@@H](O)COC[C@@H]3O[C@H](CC(=O)Nc4ccccc4)CC[C@H]32)c1	109% (active)
C[C@@H]1CN([C@@H](C)CO)C(=O)c2cc(NS(=O)(=O)c3cn(C)cn3)ccc2O[C@@H](C)CCCCO[C@@H]1CN(C)Cc1ccncc1	-84.1%

Structure (SMILES)	inhibition
CCC(=O)N(C)C[C@H]1Oc2cc(-c3ccccc3F)ccc2S(=O)(=O)N([C@H](C)CO)C[C@@H]1C	81.3%
CO[C@@H]1CN(C)C(=O)c2cc(NC(=O)NC(C)C)ccc2OC[C@@H](C)N(CC2CC2)C[C@@H]1C	-28.4%
COCC(=O)N1CCCCN2[C@H](C1)[C@@H](c1ccc(-c3ccccc3)cc1)[C@@H]2CO	53.8%
C[C@@H]1CN([C@@H](C)CO)S(=O)(=O)c2ccc(C#CCC3CCCC3)cc2O[C@@H]1CN(C)C	2.02%
CO[C@@H]1CN(C)C(=O)c2ccc(NC(=O)Nc3cc(Cl)cc(Cl)c3)cc2OC[C@H](C)NC[C@H]1C	-5.93%
C[C@@H]1CCCCO[C@@H](CN(C)CC2CC2)[C@@H](C)CN([C@H](C)CO)C(=O)c2cc(NC(=O)C3CCCCC3)ccc2O1	89%
CC(C)CC#Cc1cnc2c(c1)C(=O)N([C@H](C)CO)C[C@H](C)[C@H](CN(C)C(=O)Nc1ccccc1F)O2	53.1%
CCC(=O)N1C[C@H](C)[C@H](OC)CN(C)C(=O)c2ccc(NC(=O)Nc3cccc(F)c3)cc2OC[C@@H]1C	24.9%
O=S(=O)(c1ccccc1)N1CCCCN2[C@H](C1)[C@H](c1ccc(-c3ccccc3)cc1)[C@@H]2CO	94.7%
C[C@H](CO)N1C[C@H](C)[C@H](CN(C)S(=O)(=O)c2cccc(F)c2)Oc2ncc(/C=C/c3ccccc3)cc2C1=O	107% (active)
CCS(=O)(=O)Nc1ccc2c(c1)C(=O)N(C)[C@H]1CC[C@H](CC(=O)N[C@@H]3CCN(Cc4ccccc4)C3)O[C@H]1CO2	71.7%
COc1ccccc1-c1cn(CC[C@H]2CC[C@H](NC(=O)C3CCOCC3)[C@@H](CO)O2)nn1	7.67%
C[C@@H]1CN([C@@H](C)CO)C(=O)c2cc(NC(=O)C3CCCCC3)ccc2O[C@@H](C)CCCCO[C@@H]1CN(C)C(=O)Nc1ccccc1	3.47%
O=C(C[C@H]1C[C@H]2c3cc(NC(=O)CC4CC4)ccc3O[C@H]2[C@H](CO)O1)NCc1cc(F)ccc1F	-48.8%
N#Cc1ccc(-c2ccc3c(c2)[C@@H]2[C@@H](CCN2C(=O)Cc2ccncc2)[C@@H](CO)N3)cc1	108% (active)
C/C=C/c1ccc([C@H]2[C@H]3CN(S(=O)(=O)c4ccccc4)CCCCN3[C@H]2CO)cc1	123% (active)
C[C@@H]1CN([C@@H](C)CO)S(=O)(=O)c2ccc(-c3ccncc3)cc2O[C@@H]1CN(C)C(=O)Nc1ccc(F)cc1	100% (active)
C[C@@H]1CCCCO[C@@H](CN(C)C(=O)Nc2ccc(F)cc2)[C@H](C)CN([C@H](C)CO)C(=O)c2cc(NC(=O)Nc3cccc4ccccc34)ccc2O1	108% (active)
C[C@H]1CN([C@@H](C)CO)C(=O)c2cccc(NC(=O)Nc3ccccc3)c2O[C@H]1CN(C)S(=O)(=O)c1ccc(F)cc1	-95%
